Source: PubChem BioAssay (National Center for Advancing Translational Sciences (NCATS))
This is a sample that favours compounds with a hit; in the whole collection about 2.2% have one here.
Abeta rescue – restores growth of yeast expressing A-beta42 peptide. yeast expressing A-beta42, growth rescue, OD600, 48 h; response scale: 0% DMSO, 100% iron-clioquinol control. Potency, µM (top dose mostly 46.1 µM), usual class: activators. hit rate 0.063% among 410,000; also: nearly all actives have a fitted effect of over 55% in size
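Growth rescue measured by 600 nm absorbance after 48 h yeast culture at 30 C with compound. Values normalized between DMSO and an equimolar ferric chloride plus clioquinol control.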
Mito fusion yeast – mitochondrial division inhibition or fusion activation; S. cerevisiae fusion-defective mutant growth rescue, CellTiterGlo 48 h; Potency, µM (top dose mostly 46.1 µM), inactives show top-dose growth rescue (activation), hits mostly activators; hit rate 0.23% among 320,000; AID 485298; also: % of control where 0% means no effect; nearly all actives have a fitted effect of over 45% in size
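Yeast fusion mutant, YPEG (non-fermentable carbon), compound, 48 h at 37C non-permissive; CellTiterGlo added, 10 min RT, luminescence read. Rescued growth = division inhibition.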
aSyn yeast inh – rescues yeast growth from alpha-synuclein toxicity. Yeast expressing alpha-synuclein, growth rescue, BacTiter-Glo, 24 h. Potency, µM (top dose mostly 46.1 µM), for the others: top-dose growth rescue (activation), hits mostly activators. hit rate 0.14% among 370,000. AID 652106; also: % of control where 0% means no effect; nearly all actives have a fitted effect of over 65% in size
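Readout is rescue of growth in alpha-synuclein-expressing yeast, so inhibitors of toxicity appear as activators. Growth after 24 hr at 30 deg C in galactose medium is quantified by luminescence.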
TDP43 rescue – inhibitors of TDP-43 toxicity in yeast; AID 652104; hit rate 1.8% among 410,000; Potency, µM (titrated, usually from 46.1 µM), inactives show top-dose growth rescue (activation), usual class: activators; TDP-43 expressing yeast growth rescue, BacTiter-Glo, 24 h; also: % of control where 0% means no effect; nearly all actives have a fitted effect of over 50% in size
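Yeast expressing TDP-43 (pregrown in raffinose, seeded at OD600=0.02 in galactose medium) exposed to compounds 24 hr at 30 deg C. Growth read by BacTiter-Glo luminescence; rescue of toxicity appears as increased signal.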
FUS yeast rescue – suppressors of FUS proteinopathy in yeast. hit rate 0.24% among 390,000. S. cerevisiae FUS-expressing, growth rescue, OD600, 24 h. Potency, µM (doses to about 76.6 µM), hits mostly activators;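 also: plate controls were DMSO vehicle for no effect and reference control for full effect; nearly all actives have a fitted effect of over 55% in size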
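S. cerevisiae expressing FUS from galactose induction served as the toxicity model. Growth after 24hr at 30C, read as absorbance at 600 nm, indicates suppression of toxicity; compounds dosed at several concentrations.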
An asterisk follows results filed as active; i = inactive; u = inconclusive; x = no result shown; [ ] = dose if it differs, or a comment. Calls follow the shape of the dose curve; as a rule, active = well fitted curve in the direction sought with a large enough effect; inconclusive = small, poorly fitted or top-dose-only effect, or another doubt; inactive = no such curve, though single readings can be large; an effect the other way counts as inactive or inconclusive. Potency is read from the fitted curve at half-maximal effect.

SMILES | Abeta rescue | Mito fusion yeast | aSyn yeast inh | TDP43 rescue | FUS yeast rescue
COc1ccccc1NC(C)C(=O)c1c[nH]c2ccccc12 (stereo not drawn) | x | x | -13% | x | x
CCOc1cc(-c2ccc(OC(=O)c3ccc(C)cc3)c(OC)c2)cc(=O)c2c(C)oc(C)c12 | i | x | x | 18µM* | u
Cc1ccc(NC(=O)CN2C(=O)CCn3nc(-c4cccn4C)cc32)c(Cl)c1 | i | x | x | 25% | u
CCc1ccc(NC(=O)C(CC)n2c(=O)c(-c3ccccc3NC(C)=O)nc3ccccc32)cc1 (stereo not drawn) | i | x | x | 26% | u
O=C(/C=C/c1ccccc1)NC(=S)NNC(=O)c1cnccn1 | i | -11% | -47% | -84% | i
Cc1ccc(Cl)cc1-n1ncc2c(NCCCc3ccccc3)ncnc21 | i | x | x | u | i
CC(=O)c1cccc(NC(=O)c2c(C)nn(-c3ccccc3)c2Cl)c1 | i | 7% | -15% | 17% | x
O=C(Nc1ccc(F)c(Cl)c1)c1cc(C2CCCN(C(=O)CCc3ccccc3)C2)on1 (stereo not drawn) | i | x | 1% | 28µM* | i
COc1ccc(Cl)cc1NC(=O)Cn1ccn(-c2cc(C)cc(C)c2)c(=O)c1=O | i | x | x | 8% | u
CCCCOc1ccc(NC(=O)Nc2nnc(C)s2)cc1 | i | 17% | 1.3µM* | 7% | i
COc1cccc(C(=O)n2ccc3ccc(-c4ccc5ccn(Cc6ccccc6)c5c4)cc32)c1 | x | x | x | x | i
Cc1ccc(C(=O)N2CCC(Oc3cccnc3)CC2)cc1 | x | x | x | x | i
CCOC(=O)c1cccc(NS(=O)(=O)c2cc(-c3cnc(C4CC4)o3)ccc2C)c1 | i | x | x | 20µM* | i
Fc1ccccc1N1CCN(c2nc(-c3cccs3)nc3ccccc23)CC1 | i | 5% | 4% | 14µM* | i
CC1(C(=O)NS(=O)(=O)c2cccc(C#N)c2)CCN1C(=O)C1(c2ccc(Cl)cc2)CCC1 (stereo not drawn) | i | x | 28µM* | 8% | i
COc1ccc(C(O)c2nc(-c3ccc4ccccc4c3)cs2)cc1 (stereo not drawn) | i | x | 3.5µM* | 3% | i
COCCNC(=O)[C@]1(C#N)CC(=O)N(C)[C@@H]1c1ccccc1 | x | x | x | x | i
Cc1ccc(-c2nnc(SCc3ccc([N+](=O)[O-])cc3)n2-c2ccccc2)cc1 | x | x | x | x | i
O=C1c2nccnc2C(=O)N1Cc1ccccc1 | i | x | 13µM* | -10% | x
COc1ccc(/C=C/c2noc(-c3ccccc3O)n2)cc1 | i | -2% | 0% | -4% | i
CCCCNC(=O)C1(C(=O)C2CC2)CC(c2ccccc2C(F)(F)F)=NO1 (stereo not drawn) | x | x | x | x | i
Cc1ccc(/C(N)=N/OC(=O)Cc2cccc3ccccc23)cc1 | i | -9% | -20% | 14µM* | i
Cc1ncc(C)c2c([N+](=O)[O-])cccc12 | i | x | 1% | u | i
Cc1c(-c2nc(N)nc(Nc3ccccc3)n2)oc2ccccc12 | i | 14µM* | u | u | i
CN(C)/C=C(\C#N)c1nc2ccccc2[nH]1 | i | -1% | -4% | -11% | i
SMILES | Abeta rescue | Mito fusion yeast | aSyn yeast inh | TDP43 rescue | FUS yeast rescue
O=C(CC(c1ccccc1)c1ccccc1)OCn1nnc2ccccc2c1=O | i | 13% | 14% | 18µM* | i
COc1ccc(CNS(=O)(=O)c2ccc(-c3cc(C(F)(F)F)on3)s2)cc1OC | i | x | x | 15% | u
O=C(CC(Cl)(Cl)Cl)N1CCN(/[N+]([O-])=N/Oc2ccc([N+](=O)[O-])cc2[N+](=O)[O-])CC1 | x | x | -67% | x | x
O=C(COc1ccc(Cl)cc1Cl)NCc1ccco1 | i | 0% | 13% | 15% | i
O=C(CSc1ccc(-c2ccc(F)cc2)nn1)N1CCCc2ccccc21 | i | 25% | 4% | 22µM* | i
CN(C)c1nc(Nc2ccc(Cl)cc2)nc(OCC#N)n1 | i | -2% | 0% | 11µM* | i
COc1ccc(-c2cc(C(F)(F)F)nc(S(C)(=O)=O)n2)cc1 | i | 10% | 7% | 13µM* | i
O=C(NNc1ccccc1F)c1ccccc1 | i | -3% | 8% | -17%[1.82 µM] | i
CC(C)C[C@@H]1Cc2[nH][nH]c(=O)c2[C@H](c2ccc(Cl)cc2)O1 | i | x | 22% | u | i
S=c1ncc2n[nH]nc2[nH]1 | x | x | 6% | x | x
COc1ccc(N2CCN(C(c3nnnn3C3CCCC3)C(C)C)CC2)cc1 (stereo not drawn) | i | 13µM* | 5% | -4% | i
Cn1c(-c2ccccc2F)cc2onc(-c3ccccc3)c2c1=O | i | u | -12% | 20µM* | i
CN(c1ccccc1)S(=O)(=O)c1ccc(NC(=O)c2ccc(F)cc2)cc1 | i | x | 3% | 29% | i
CCOC(=O)CSc1nc2sc(C)c(C)c2c(=O)n1C | i | 1% | 0% | 11µM* | i
O=C(CSc1nnc(-c2ccncc2)n1-c1ccc(Cl)cc1)c1ccc(Cl)c(Cl)c1 | x | x | x | x | i
Cc1cc(OCCSc2nnc(-c3cccs3)n2C)ccc1Cl | i | 9% | -1% | u | i
Cc1ccc(Cn2cc(CN3[C@@H](CC(C)C)COc4cc(Br)ccc4S3(=O)=O)nn2)cc1 | x | x | x | x | i
CCn1cc(C(=O)NCCCOC(C)C)c(=O)c2cc(S(=O)(=O)N3CCc4ccccc4C3)ccc21 | i | x | x | -10% | i
Cc1ccc(NC(=O)CN2C(=O)CCSc3ccccc32)c(C)c1 | i | x | 3% | 16µM* | i
CCOC(=O)c1sc(N2C(=O)c3oc4cc(C)c(C)cc4c(=O)c3C2c2ccc(C)cc2)nc1C (stereo not drawn) | i | x | x | -9% | i
NC[C@@H]1O[C@H](c2ccccc2)Cc2c1ccc(O)c2O | x | 16µM* | 4% | x | x
COc1cc(C(=O)N2CCNC(=O)C2CC(=O)Nc2ccc(C)c(C)c2)cc(OC)c1OC (stereo not drawn) | i | x | x | 17% | i
